Test results published in PubChem BioAssay (NCI).
The panel holds about 83,000 compounds, 20% with a hit somewhere; the sample as a whole holds those more often.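 Single-dose data. Exposure time 48 hours. Values below 10 considered active.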 Values without a mark were called inactive. Active and inactive are the calls of the source.

Key:
Assay in all cases: NCI-60 one-dose screen, 48 h (100 = growth as untreated, 0 = no growth, -100 = all killed)
Settings in all cases: 10 µM unless noted
NCI-H23 lung = system: NCI-H23 lung
NCI-H226 lung = system: NCI-H226 lung
NCI-H322M lung = system: NCI-H322M lung
HOP-62 NSCLC = system: HOP-62 NSCLC
NCI-H460 lung = system: NCI-H460 lung
HOP-92 NSCLC = system: HOP-92 NSCLC
NCI-H522 lung = system: NCI-H522 lung
A549/ATCC NSCLC = system: A549/ATCC NSCLC
786-0 renal = system: 786-0 renal
COLO 205 colon = system: COLO 205 colon
DU-145 prostate = system: DU-145 prostate
K-562 leukemia = system: K-562 leukemia
MALME-3M melanoma = system: MALME-3M melanoma
MDA-MB-231 breast = system: MDA-MB-231 breast
RXF 393 renal = system: RXF 393 renal
SF-268 CNS = system: SF-268 CNS
SF-295 CNS = system: SF-295 CNS
SF-539 CNS = system: SF-539 CNS
UACC-257 melanoma = system: UACC-257 melanoma
M14 melanoma = system: M14 melanoma

SMILES	growth (NCI-H23 lung)	growth (NCI-H226 lung) [%]	growth (NCI-H322M lung) [%]	growth (HOP-62 NSCLC)	growth (NCI-H460 lung)	growth (HOP-92 NSCLC)	growth (NCI-H522 lung)	growth (A549/ATCC NSCLC) [%]	growth (786-0 renal)	growth (COLO 205 colon)	growth (DU-145 prostate)	growth (K-562 leukemia)	growth (MALME-3M melanoma)	growth (MDA-MB-231 breast)	growth (RXF 393 renal)	growth (SF-268 CNS) [%]	growth (SF-295 CNS)	growth (SF-539 CNS)	growth (UACC-257 melanoma)	growth (M14 melanoma)
O=C(CSc1nc2ccccc2c(=O)n1-c1ccc(Cl)cc1)N/N=C/c1ccc(Oc2ccc(Cl)cc2)cc1	3.12% (active)	75.6	89.8	32.6%	-34.5% (active)	2.59% (active)	20.7%	16.5	-4.71% (active)	14.6%	13.1%	23%	-39.4% (active)	30.4%	-43.8% (active)	55.8	64.7%	69.7%	59%	-39.4% (active)
Cc1cc(C)cc(NC2=C(Cl)C(=O)c3nc(C)ccc3C2=O)c1	22.1%	28.5	91.7	101%	93.1%	118%	19%	73.7	79%	107%	2.27% (active)	6.63% (active)	76.1%	53.8%	75%	85.2	77.2%	71.5%	30.1%	72.8%
C/C(=N\NC(N)=S)c1nnn(-c2ccc([N+](=O)[O-])cc2)c1C	95.4%	93.1	95.3	99.4%	100%	98.7%	89.6%	103	103%	103%	104%	119%	92.8%	96.2%	66.2%	97	98.8%	97.5%	98.4%	99.5%
CCOC(=O)C1=C(C)NC(C)=C(C(=O)OCc2ccccc2)C1c1cccc(C#N)c1 (stereo not given)	62.5%	58.4	69	45.6%	22.1%	50.5%	9.38% (active)	34.1	36.2%	34.5%	57.2%	16.9%	38%	52.3%	44.5%	57.1	15.5%	23.1%	55.9%	14.6%
CS(=O)(=O)c1nccc(-c2c(-c3cccc(OCc4ccc(Cl)c(C(F)(F)F)c4)c3)nc3sccn23)n1	39.4%	23.6	86.1	32%	55.6%	73.9%	80.1%	106	106%	105%	-25% (active)	14.2%	88.3%	84.4%	78%	104	95%	93.3%	66.9%	72.9%
CC1(C)CC[C@]23CC[C@]4(C)[C@H](CC[C@@H]5[C@@]6(C)CC[C@H](NCO)C(C)(C)[C@@H]6CC[C@]54C)[C@H]2[C@H]1OC3	55.7%	97.2	84.2	79.8%	-41.1% (active)	40.1%	101%	60.5	64.3%	-48.5% (active)	14.8%	4.93% (active)	93.5%	19.7%	56.3%	77	59.6%	69%	103%	35.9%
O=C(CCCCCCNC(=O)c1csc(Br)n1)NO	47.7%	79	61.6	48.2%	34.9%	5.32% (active)	15.7%	34.8	72.4%	20.9%	26.7%	13.8%	8.89% (active)	50.2%	3.36% (active)	69.4	52%	36.7%	18.4%	29.4%
O=C(CCCCCCN1CC(=O)N2[C@@H](c3ccccc3Br)c3[nH]c4ccccc4c3C[C@H]2C1=O)NO	63.9%	99.7	66.1	61.5%	51.8%	29%	-5.74% (active)	88.4	87.3%	42.8%	62.7%	22.6%	14.4%	50%	43.1%	79.6	55.3%	51%	39.9%	42.1%
CC1(C)CC[C@]2(C(=O)O)CC[C@]3(C)C(=CC[C@@H]4[C@@]5(C)CC[C@H](NOCCCN)C(C)(C)[C@@H]5CC[C@]43C)[C@@H]2C1	91.1%	90.3	94	102%	73.3%	62.3%	97.2%	77.9	98.6%	19.6%	94.7%	46.4%	91.6%	92.4%	68.8%	100	101%	86.4%	89.2%	94.7%
O=C(/C=C/c1cccc(C(F)(F)F)c1)Nc1cccc(C(F)(F)F)c1	33.1%	64.2	79.9	58.4%	13.9%	7.77% (active)	33.8%	39	76.4%	38.4%	30.1%	23.2%	84.7%	108%	88.7%	70.7	10.5%	97.1%	87.5%	56.8%
CC(C)NC(=O)c1cc(-c2ccc(NC(=O)Nc3ccc(F)cc3)cc2)nc2cccnc12	99.4%	99.1	104	101%	104%	96.7%	96.8%	104	97.1%	118%	114%	110%	118%	97.8%	123%	109	97.7%	102%	102%	102%
O=C(Nc1ccccc1)Nc1nc2ccc([N+](=O)[O-])cc2[nH]1	39.5%	55.4	58.5	105%	44.1%	-5.31% (active)	28.4%	56.7	67.5%	88.7%	56.3%	43.4%	40.1%	74.9%	60%	71.5	66.3%	61.7%	57.4%	58.2%
CCCCCCNC(=O)Oc1ccc(/C(=C(/C)c2ccc(OC)cc2)c2ccc(OCCN3CCCCCC3)cc2)cc1	20.4%	81	82.1	-9.29% (active)	-67.9% (active)	63.4%	82.4%	45.7	24.3%	-60.5% (active)	47.8%	2.71% (active)	-34.9% (active)	6.27% (active)	-8.34% (active)	60.3	-41.3% (active)	-59% (active)	9.09% (active)	-63.5% (active)
COc1ccc(-c2nc(C#N)c(N3CCC(S(=O)(=O)N4CCOCC4)CC3)o2)cc1	94.5%	93.9	97.2	99.2%	103%	99.3%	89.5%	98.1	94.2%	111%	100%	98.8%	107%	95.1%	108%	94.2	102%	97.5%	109%	109%
O=C(/C=C/c1cccc(F)c1)c1cccc(OCCCOc2cccc(C(=O)/C=C/c3cccc(F)c3)c2)c1	49.2%	77	101	132%	96.1%	115%	83.2%	69.8	51%	82.2%	86.6%	21.7%	99.4%	81%	70.1%	92.1	-19.8% (active)	92.3%	107%	92%
O=C(/C=C/c1ccc(Cl)c(Cl)c1)Nc1ncc(Cc2ccc(Cl)c(Cl)c2)s1	70.4%	70.7	58.5	50.9%	28.3%	92.7%	40.4%	53.5	78.8%	4.63% (active)	49.5%	15.3%	79.8%	97.1%	104%	61.4	7.58% (active)	60.5%	40.9%	-27.4% (active)
CC1=C(C)C(=O)C(Nc2cccc(C(F)(F)F)c2)=C(Br)C1=O	88.8%	83.2	100	81.1%	96.4%	25%	29.2%	94.4	97%	115%	105%	-17.9% (active)	101%	69.2%	105%	97.7	106%	96%	88.1%	99%
CCNC(=O)Oc1ccc(/C(=C(/C)c2ccc(Cl)cc2)c2ccc(OCCN3CCCCCC3)cc2)cc1	22.1%	80.9	75.9	-19.9% (active)	-62.3% (active)	60%	82.4%	43.9	22.5%	-74.5% (active)	58.5%	5.06% (active)	-58.4% (active)	21.3%	-10.3% (active)	53.9	-40.1% (active)	-44% (active)	-19.9% (active)	-76.5% (active)
N#C/C(=C\c1cccc2c1OCO2)C(=O)Nc1sc2c(c1C#N)CCCC2	102%	95.8	89.1	96.8%	110%	101%	94.2%	104	99.6%	119%	111%	104%	105%	95.6%	123%	103	97.2%	97%	110%	97.5%
CC1(C)CC[C@]2(C(=O)NCCCCCCN(CCCN)CCCN)CC[C@]3(C)C(=CC[C@@H]4[C@@]5(C)CC[C@H](O)C(C)(C)[C@@H]5CC[C@]43C)[C@@H]2C1	105%	100	95.1	111%	102%	101%	101%	93.1	91.5%	102%	107%	109%	103%	93.7%	113%	97.2	105%	102%	97.6%	105%
CN1CCN(c2ccc(Nc3nc(NCCCNS(=O)(=O)c4ccc(F)cc4)c4sccc4n3)cc2)CC1	87%	99.4	87.6	91.5%	72%	37.8%	71%	77.9	3.97% (active)	50.5%	72.6%	10.4%	-66.2% (active)	43.2%	36.5%	60.3	32.4%	-76% (active)	-28.6% (active)	-21.3% (active)
CC[C@]12CC(C(=O)OC)=C3Nc4ccccc4[C@@]34CCN(C14)[C@@H]1c3cc4c(cc3O[C@@H]1[C@H]2O)NC1=C(C(=O)OC)C[C@@]2(CC)C3N(CC[C@@]143)C[C@H]1O[C@H]12 (stereo not given in full)	10.2%	18.9	28.8	29%	15.3%	-2.19% (active)	1.97% (active)	21.9	23.2%	-1.32% (active)	41.9%	6.04% (active)	5.67% (active)	22.2%	-17.9% (active)	29.4	9.12% (active)	15.5%	24.8%	17.6%
COc1ccc(N2CCN(C3=C(Cl)C(=O)c4ncccc4C3=O)CC2)cc1	55.9%	94	97.2	85.4%	52.7%	96.2%	-9.71% (active)	96	107%	30.5%	5.58% (active)	6.59% (active)	23.7%	62.5%	15.2%	86	108%	89.6%	24.6%	45.6%
CCc1cccc2c3c(sc12)C(c1ccc(F)cc1)C(C#N)=C(/N=C/c1ccc(Cl)cc1)O3 (stereo not given)	32.4%	44.6	52.9	36.4%	14.6%	66.6%	-43.4% (active)	31.1	34.2%	-33.6% (active)	29%	10.5%	57.2%	30.3%	-7.19% (active)	43.5	6.46% (active)	-6.53% (active)	69.4%	9.94% (active)
COc1ccc2c(c1)C=CC1(O2)Oc2ccc(OC)cc2C=C1C (stereo not given)	39.7%	57.4	49.5	51%	7.29% (active)	-6.57% (active)	10.7%	18.5	26.5%	2.43% (active)	34.1%	8.41% (active)	55.2%	2.14% (active)	-12.3% (active)	54.4	7.92% (active)	-11% (active)	73%	3.03% (active)
CC1=C(C)C(=O)C(Nc2cccc(C(=O)OC(C)(C)C)c2)=C(Cl)C1=O	92.4%	91.3	99.5	103%	99.8%	56.4%	81.7%	90.4	96.5%	118%	103%	21.6%	94.4%	48.9%	103%	92	105%	96.6%	91.4%	83.3%
COc1cc2oc(-c3cccc(NC(=O)[C@@H](N)C(C)C)c3)cc(=O)c2c(OC)c1OC	103%	107	102	103%	103%	91.9%	92.7%	94.6	87.1%	111%	105%	105%	110%	99.2%	107%	107	96.7%	95.9%	108%	111%
CC1=C(C)C(=O)C(Nc2ccc(C)cc2)=C(Br)C1=O	87.7%	86.5	104	83.2%	102%	-35.8% (active)	96.1%	100	106%	124%	106%	-21.3% (active)	112%	70.1%	97.7%	97.3	98.1%	100%	93.8%	106%
Cc1nc(/N=C(N)/N=C(\N)c2cccc(Br)c2)sc1C	59.7%	73.1	86.2	50%	30.1%	88%	45.7%	56.8	75.2%	55.6%	57.9%	15.9%	62%	76.5%	56.9%	80	8.89% (active)	37.8%	88.3%	47.1%
CCCCSC1=C(Cl)CN(c2ccccc2)C1=O	102%	102	101	111%	104%	95.7%	-9.23% (active)	104	108%	125%	104%	91.6%	94.6%	98.2%	109%	106	98.8%	97.3%	101%	103%
